This passage reports Potency and outcome results from PubChem BioAssay (NCATS).

Inconclusive results are not listed. Where a call stands in place of a potency, no number is given. The source made the active and inactive calls. Calls follow the shape of the dose curve; as a rule, active = well fitted inhibition curve with a large enough effect; inconclusive = small, poorly fitted or top-dose-only effect; inactive = flat fitted curve, though single readings scatter.

Sequence of Lysine-specific demethylase 5B (Homo sapiens) (Q9UGL1 whole entry, looked up): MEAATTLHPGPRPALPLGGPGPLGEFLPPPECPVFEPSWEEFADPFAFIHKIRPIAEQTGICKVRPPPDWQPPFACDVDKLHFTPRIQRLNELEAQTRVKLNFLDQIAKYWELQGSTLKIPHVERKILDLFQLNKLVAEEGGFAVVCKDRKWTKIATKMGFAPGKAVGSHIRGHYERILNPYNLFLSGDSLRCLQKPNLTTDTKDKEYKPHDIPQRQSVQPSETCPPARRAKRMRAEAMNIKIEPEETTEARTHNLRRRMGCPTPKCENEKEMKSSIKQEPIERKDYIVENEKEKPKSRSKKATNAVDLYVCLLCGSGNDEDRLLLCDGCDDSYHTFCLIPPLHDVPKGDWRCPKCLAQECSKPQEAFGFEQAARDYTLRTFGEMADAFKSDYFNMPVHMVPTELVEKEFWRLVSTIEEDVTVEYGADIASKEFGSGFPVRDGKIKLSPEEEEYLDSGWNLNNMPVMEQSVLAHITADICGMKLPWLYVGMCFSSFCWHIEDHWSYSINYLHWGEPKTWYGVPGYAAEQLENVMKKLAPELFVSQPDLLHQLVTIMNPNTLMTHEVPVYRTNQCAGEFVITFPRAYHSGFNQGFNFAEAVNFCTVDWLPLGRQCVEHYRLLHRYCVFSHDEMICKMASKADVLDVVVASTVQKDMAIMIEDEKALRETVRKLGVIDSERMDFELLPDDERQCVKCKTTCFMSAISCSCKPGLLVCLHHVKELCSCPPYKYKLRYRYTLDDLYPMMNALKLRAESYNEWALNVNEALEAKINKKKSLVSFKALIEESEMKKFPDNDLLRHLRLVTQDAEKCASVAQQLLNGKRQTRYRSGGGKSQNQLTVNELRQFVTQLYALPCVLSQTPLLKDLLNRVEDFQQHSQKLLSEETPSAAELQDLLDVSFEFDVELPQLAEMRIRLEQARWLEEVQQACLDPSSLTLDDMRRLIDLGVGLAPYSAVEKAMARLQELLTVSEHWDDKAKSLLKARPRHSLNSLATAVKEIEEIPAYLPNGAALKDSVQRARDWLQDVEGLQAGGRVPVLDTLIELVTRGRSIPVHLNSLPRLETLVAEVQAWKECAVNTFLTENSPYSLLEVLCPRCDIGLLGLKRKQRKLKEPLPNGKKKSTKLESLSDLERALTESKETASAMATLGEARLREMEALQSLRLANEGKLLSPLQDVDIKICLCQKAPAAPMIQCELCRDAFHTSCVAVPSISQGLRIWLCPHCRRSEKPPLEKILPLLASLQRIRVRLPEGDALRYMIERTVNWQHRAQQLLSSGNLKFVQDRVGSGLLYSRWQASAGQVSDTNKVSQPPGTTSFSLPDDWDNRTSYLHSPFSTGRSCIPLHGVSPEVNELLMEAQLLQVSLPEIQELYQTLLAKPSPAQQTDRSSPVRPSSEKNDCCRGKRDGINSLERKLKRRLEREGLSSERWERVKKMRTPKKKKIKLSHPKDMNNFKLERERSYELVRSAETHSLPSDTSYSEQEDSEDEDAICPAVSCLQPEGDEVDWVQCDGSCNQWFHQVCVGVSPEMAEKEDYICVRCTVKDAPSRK

The test system of one test is Zika virus NS2B-NS3 protease. Description: Primary screen GU AMC qHTS for Zika virus inhibitors (AID 1347154). Also: nearly all actives have a fitted effect of over 70% in size. Also: potency is read from the fitted curve at half-maximal effect. To be noted: Zika NS2B-NS3 unlinked protease, AMC fluorogenic substrate; series mostly up to 54.1 µM. In short, it runs like this: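 Fluorogenic AMC-substrate cleavage by noncovalent NS2B-NS3 protease complex (25 nM, pH 8.0 Tris buffer with Tween 20) followed for 15 minutes at room temperature (~20% conversion). Percent inhibition from ex340/em450 signal change, fitted by 4-parameter Hill equation.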
Take `CCC(=O)C(CCN(C)C)(c1ccccc1)c1ccccc1`: the Potency result was “inactive”.
For the molecule `CC[C@]1(O)CC[C@H]2[C@@H]3CCC4=CCCC[C@@H]4[C@H]3CC[C@@]21C`, the Potency entry is “inactive”.
As to `CC(C)[N+](C)(CCC(C(N)=O)(c1ccccc1)c1ccccc1)C(C)C`, the Potency entry was “inactive”.
For `CCN(CC)C(C)C(=O)c1ccccc1` (configuration not stated), the Potency entry was “inactive”.
`CCC(=O)OC1(c2ccccc2)CCN(C)CC1`: the Potency result is “inactive”.
In the case of `C[N+](C)(C)CCOC(=O)C(O)(c1ccccc1)c1ccccc1`, the Potency entry was “inactive”.
`COc1ccc(C(=O)N2CCCC2=O)cc1`: the Potency result is “inactive”.
On to `COc1cc(CC#N)cc(OC)c1OC`, for which the Potency result is “inactive”.
Take `CC[C@H](O)C(C[C@H](C)N(C)C)(c1ccccc1)c1ccccc1`: the Potency entry was “inactive”.
`CN1C(=O)CN=C(c2ccccc2)c2cc(Cl)ccc21`: the Potency result is “inactive”.
On to `CCN1CCCC1CNC(=O)C(O)(c1ccccc1)c1ccccc1` (configuration not stated), for which the Potency result was “inactive”.
On to `COc1ccc2c3c1O[C@H]1[C@@H](O)C=C[C@H]4[C@@H](C2)N(C)CC[C@@]341`, for which the Potency result was “inactive”.
As for `Oc1ccc([C@H]2CNCc3c2ccc(O)c3O)cc1O`, the Potency was 10.2 µM (active).
For `C1CN2CCC1CC2`, the Potency result was “inactive”.
The same measure, in the same setting: the same measure for `Cc1nnc2n1-c1sc(CCC(=O)N3CCOCC3)cc1C(c1ccccc1Cl)=NC2`: “inactive”.
In the case of `O=C1CN2CCOC2(c2ccccc2Cl)c2cc(Cl)ccc2N1` (configuration not stated), the Potency entry was “inactive”.
In the case of `CC(C)(C)OC(=O)c1ncn2c1[C@@H]1CCCN1C(=O)c1c(Br)cccc1-2`, the Potency entry is “inactive”.
For the molecule `Nc1ccc(N)cc1`, the Potency result is “inactive”.
Consider `CCN(Cc1ccc(Cl)nc1)/C(=C/[N+](=O)[O-])NC`, for which the Potency entry was “inactive”.

In the next test the target is Lysine-specific demethylase 5B (Homo sapiens) (UniProt Q9UGL1). In words: Optimization screen for KDM5B Histone Demethylases FDH coupled qHTS against the LOPAC library (AID 1347166). The conditions noted are these: KDM5B demethylation, FDH-coupled NADH fluorescence (FDH is formaldehyde dehydrogenase); series mostly up to 57.5 µM. Put shortly:
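KDM5BDeltaAP (200nM final) in 50mM HEPES pH 7.5, 0.01% Tween-20 was preincubated with compound for 10 min at room temperature. A substrate mix of 12.5uM H3K4Me3, 25uM a-ketoglutarate, ascorbate, Fe2+, NAD+ and formaldehyde dehydrogenase was then added. NADH fluorescence (340/450 nm) was read initially and after 30 min.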
In the case of `NC(=O)CN1CCCC1=O`, the outcome was inactive.
On to `COc1ccc(C(=O)N2CCCC2=O)cc1`, for which the molecule was called inactive.
`COC(=O)C1=CCCN(C)C1`: the outcome was inactive.
